Experimental data taken from the supplement of paper PMC7724964.

biological target: DEPDC6 20-129 DEP (domain begin residue: 20, domain end residue: 129); assay: phage ELISA signal ratio (GST-PRM binding over GST background); higher = stronger binding of peptide-phage to the PRM
Method: (§1)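 Phage-displayed random hexadecapeptides (Cys-free, flanked by invariant Gly linkers, fused to the M13 P8 major coat protein) were selected over 5 rounds against GST-fused human PRM domains. Individual clones from rounds 4-5 were tested by phage ELISA, and positive clones binding the target but not GST were sequenced. Values are the ELISA signal ratio of target over background (GST); the background signal is given separately.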

Binder	phage ELISA signal ratio
MESAFQQVMLAYYQEL	21.9
MQMTFLDMMEQYRLME	33.8
EQQHDKFQMMMNIYKY	23
MYTFEEMWMHWKLVEM	23.6
GDKSEWFRALLDEYLV	21.6

Biological target: T1, DOK3 213-322 IRS (domain begin residue: 213, domain end residue: 322), Q7L591
T1 chain: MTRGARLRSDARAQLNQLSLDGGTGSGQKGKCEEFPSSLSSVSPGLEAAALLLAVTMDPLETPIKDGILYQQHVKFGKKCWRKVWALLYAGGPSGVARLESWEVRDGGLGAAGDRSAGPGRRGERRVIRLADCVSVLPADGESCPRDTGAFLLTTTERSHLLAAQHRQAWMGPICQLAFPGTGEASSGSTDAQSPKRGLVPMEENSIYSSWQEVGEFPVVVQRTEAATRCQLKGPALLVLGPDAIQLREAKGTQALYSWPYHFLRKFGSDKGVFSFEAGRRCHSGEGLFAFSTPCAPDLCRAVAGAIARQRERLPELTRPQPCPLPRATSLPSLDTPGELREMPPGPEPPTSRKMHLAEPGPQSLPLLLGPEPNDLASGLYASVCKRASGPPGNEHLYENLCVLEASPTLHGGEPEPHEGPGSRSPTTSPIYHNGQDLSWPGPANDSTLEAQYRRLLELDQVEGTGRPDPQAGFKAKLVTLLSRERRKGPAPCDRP
Assay: as above
Method: as §1

Binder	phage ELISA signal ratio
NQLRFNPQWTVPNFRN	3.31
WEWSQEIWLPPHMMVD	12.3
VWEEVMTMEQWQWHNF	5.77
EYKTMPWEEIMMPYNY	3.85
GHNEIMTIQQHATWLY	5.54

biological target: DOK4 130-237 IRS (domain begin residue: 130, domain end residue: 237), Q8TEW6; assay: as above
Sequence (Q8TEW6 whole entry): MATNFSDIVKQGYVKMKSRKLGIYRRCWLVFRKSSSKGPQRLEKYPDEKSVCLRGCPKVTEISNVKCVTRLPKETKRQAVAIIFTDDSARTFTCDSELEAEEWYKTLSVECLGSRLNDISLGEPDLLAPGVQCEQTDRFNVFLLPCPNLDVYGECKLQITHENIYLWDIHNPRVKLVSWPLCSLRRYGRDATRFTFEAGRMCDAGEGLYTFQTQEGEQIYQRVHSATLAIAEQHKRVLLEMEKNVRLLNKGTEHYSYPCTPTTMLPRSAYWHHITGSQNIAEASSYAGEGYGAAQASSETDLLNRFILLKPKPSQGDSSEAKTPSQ
Method: as §1

Binder	phage ELISA signal ratio
EHLRPEMDWTYVWWEH	4.35
YELSWTHTPWSHFIAT	6.86
MWEWTDNPSYTIPGQQ	7.86
WPEGIKYTWVKEHETE	8.42
VIWTWNPMAGMEAWNI	5.11
FEWTSSPVWSDHQEHN	11.5
PEQMEYWTWSPLHVSQ	13.1
DDMIWQWQMNPIWMMD	11.5
QWMDLNDLQWTYNPWY	11.2
GWDDQIWTWSPMYMPV	19
IEWTHTNWEWNKMETQ	11.9
YETPEPQWLWVMNPIH	14.6

Biological target: T2, DOK2 146-252 IRS (domain begin residue: 146, domain end residue: 252), O60496
T2 chain: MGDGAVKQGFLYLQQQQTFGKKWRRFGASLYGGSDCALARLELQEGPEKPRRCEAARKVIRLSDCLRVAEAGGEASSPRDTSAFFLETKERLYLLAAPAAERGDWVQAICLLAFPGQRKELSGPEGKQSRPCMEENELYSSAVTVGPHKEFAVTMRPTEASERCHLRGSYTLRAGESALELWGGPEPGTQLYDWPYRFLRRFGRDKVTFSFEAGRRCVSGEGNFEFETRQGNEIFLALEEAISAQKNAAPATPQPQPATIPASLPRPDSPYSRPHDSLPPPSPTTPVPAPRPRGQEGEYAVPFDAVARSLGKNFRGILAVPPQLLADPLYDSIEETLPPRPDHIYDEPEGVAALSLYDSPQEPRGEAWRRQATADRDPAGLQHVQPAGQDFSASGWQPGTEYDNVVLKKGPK
Assay: as above
Method: as §1

Binder	phage ELISA signal ratio
PYTWYENPLWVPSPME	15.2
DEWTWHFVEQPWHMAG	7.99
HLTGQEGDWIWHWLEN	10.4
EQLWWSNPLWTEGIEE	16.1
TMAWEWIGNDVYVSHD	7.8
EWVEWVSPWMVEHGDW	17.8
DEWKWFDMVGTQTQTP	16.8
DLMVWYDNPYYHSEMI	9.37
EWMWMDNPGFHMTEAT	13.6
VVNEQHGWKWMILEHE	20.7
QFIVWENEYYEHWGGK	21.1
DLDFMWWDNPVHETDL	16.8

Biological target: T3, DOK1 151-256 IRS (domain begin residue: 151, domain end residue: 256), Q99704
T3 chain: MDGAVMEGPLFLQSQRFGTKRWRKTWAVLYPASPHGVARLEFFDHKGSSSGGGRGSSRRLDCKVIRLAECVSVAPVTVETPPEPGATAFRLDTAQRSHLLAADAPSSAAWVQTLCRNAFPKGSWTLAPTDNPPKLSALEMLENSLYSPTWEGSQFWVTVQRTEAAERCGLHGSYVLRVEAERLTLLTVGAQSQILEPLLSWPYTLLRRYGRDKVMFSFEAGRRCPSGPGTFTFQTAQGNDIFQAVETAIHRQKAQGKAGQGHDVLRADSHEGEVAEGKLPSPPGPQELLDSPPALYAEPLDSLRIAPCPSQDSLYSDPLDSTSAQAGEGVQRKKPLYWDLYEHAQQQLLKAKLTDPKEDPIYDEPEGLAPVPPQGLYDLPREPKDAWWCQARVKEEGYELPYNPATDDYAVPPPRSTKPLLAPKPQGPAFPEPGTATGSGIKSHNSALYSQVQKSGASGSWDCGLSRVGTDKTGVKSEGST
Assay: as above
Method: as §1

Binder	phage ELISA signal ratio
DEWMLNETWIDYQELH	20
WSEVWWTDLEGAMFWV	16.2
DLQWKWVYWHDLDDGE	22.6
YDQTGWAWVHEMQDMV	8.33
VWDLDTSADYLWVWMG	19.3
WVWHDMHLSAPFQHQE	3.72
VDDGDWVWVHVSQQFM	31.2
QWMGLSVEQFAMNPWY	17.7
EWFMDASGYWNNLQVS	7.98
QMVWHYPWEATDTHGW	33.5
PGEMQESNWLWKFVDW	29.1
MPWPMWEQYQQHMQWV	19.7
DTKWNIVHWDWDTWVH	16.4
EPWVDWSESMWAWVNT	17.6
DWPNYPANSWKYVTWA	10.2
DWEAWHHNVDFAWGWV	9.3
WNEWNEKEMLWESVEG	37.8
DWVWSDVGGHVPQVWD	25
WVTWDNSSLKWIDETY	28
ADQWVWHYIMEMEQVR	33
DNHWIWKEVNPMFMKD	30.4

biological target: DOK5 130-237 IRS (domain begin residue: 130, domain end residue: 237), Q9P104; assay: as above
Method: as §1

Binder	phage ELISA signal ratio
DWVWTIPFEQVFSEVM	4.96
GVGWAKQIEWTVSPMM	3.95
